ROCK2 inh = inhibitors of human Rho kinase 2. O75116. 60,000 compounds, 0.35% hits. inhibition, % at 6 µM. purified ROCK2, Kinase-Glo ATP depletion luminescence. AID 604;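 active means inhibition above the screen-wide mean inhibition plus 3 SD, cut at about 18% in these data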;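 further: plate controls were DMSO wells for no effect and Y-27632 control wells after no-enzyme background subtraction for full effect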
D1 mod = D1 dopamine receptor (human) allosteric modulation | 58,000 compounds, 5.9% hits | AID 641 | B-score at 10 µM | HEK293 D1, CRE-luciferase, dopamine EC30 potentiation; actives deviate in either direction;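 active means luminescence count or its row- and column-corrected plate score outside the 99.7% band of the plate's sample wells, on either side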
PKA kinase inh = PKA (human) kinase inhibition; P17612; PKA Kemptide phosphorylation, Kinase-Glo ATP luminescence; inhibition, % at 6 µM; 65,000 compounds, 0.1% hits; AID 524;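 active means inhibition above the screen-wide mean inhibition plus 3 SD, cut at about 21% in these data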
hDAT+cocaine = human DAT dopamine uptake with cocaine, either direction | Q01959 | LLC-PK1 hDAT cells, [14C]-dopamine uptake with cocaine IC80; actives deviate in either direction | B-score at 10 µM | 110,000 compounds, 1.3% hits | AID 449768;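 active means Z score or B-score, a plate-position-corrected score, falls beyond the plate's 99.7% confidence bounds, in either direction; inactive means both scores lie inside the 99.7% bounds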;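 further: scored against the spread of the other compound wells on the same plate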
D1 mod confirm = confirmation of human D1 dopamine receptor allosteric modulators | shares compounds with D1 mod | HEK293 D1 CRE-luciferase, dopamine EC30 potentiation; active compounds read high | luminescence at 10 µM | 2,200 compounds, 88% hits | AID 642;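 active means luminescence in either of two replicates above the same-plate mean plus 3 SD of the low-dose dopamine control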
D1 ag no DA = D1 (human) signaling in absence of dopamine; shares compounds with D1 mod; HEK293 D1 CRE-luciferase, luminescence, no dopamine; active compounds read high; luminescence at 10 µM; 1,900 compounds, 0.8% hits; in the data active means luminescence above about 3900
Isoprot counter = alters isoproterenol CRE-luciferase response in HEK293 cells; calls only at 10 µM; 2,200 compounds, 63% hits; shares compounds with D1 mod; HEK293 D1 CRE-luciferase, isoproterenol EC30 counter-screen;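 active means luminescence in either replicate above plate mean of wells with a partly effective reference agonist dose plus 3 SD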;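 further: isoproterenol raises cAMP through native beta-adrenoceptor Gs so signal bypasses D1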
Numbers without * were called inactive; i = inactive; . = no result given; + = active, no number. The full list was thinned out, with hits kept by preference.

SMILES	ROCK2 inh	D1 mod	PKA kinase inh	hDAT+cocaine	D1 mod confirm	D1 ag no DA	Isoprot counter
N=c1c(-c2nc3ccccc3[nH]2)cc(C(=O)c2cccs2)nn1-c1ccc(Cl)cc1	.	.	.	-0.31	.	.	.
O=C(c1ccccc1)c1coc2ccc(O)c(CN3CCOCC3)c12	4	7.6*	10	1.8	13536*	1636	+
CCn1c(=O)c(C(=O)Nc2nc3ccccc3[nH]2)c(O)c2ccccc21	8	-0.65	7	-0.12	.	.	.
CCCc1c(-c2ccc(O)cc2)nn(-c2ccc(O)cc2)c1-c1ccc(O)cc1	.	.	.	1.1	.	.	.
O=C(Nc1cccc([N+](=O)[O-])c1)C12CC3CC(C1)CC(n1cnc([N+](=O)[O-])n1)(C3)C2	.	.	.	0.51	.	.	.
Nc1nc(SCC(=O)C23CC4CC(CC(C4)C2)C3)n[nH]1	4	5.3*	4	-0.088	8548*	.	i
O=C(OCc1nnn(Cc2ccccc2)c1-c1c(COC(=O)c2ccccc2)nnn1Cc1ccccc1)c1ccccc1	.	.	.	-0.11	.	.	.
O=C1CN(C(=O)c2ccco2)C(c2ccccc2)c2cc(Cl)ccc2N1 (stereo not given)	-2	0.093	1	0.98	.	.	.
CNC(=O)c1[nH]cnc1C(=O)Nc1ccc(C)cc1	.	.	.	0.23	.	.	.
COc1ccc(Nc2nc(-c3sc(N)nc3C)cs2)cc1	8	-0.71	11	0.081	.	.	.
COc1ccc2occ(C(=O)c3coc4ccc(O)c(CN(C)C)c34)c2c1	6	-1.1	15	1.5	.	.	.
COc1ccc(-c2nc(CSCC(=O)N3CCc4ccccc43)c(C)o2)cc1OC	5	3.8*	11	0.47	11284*	1596	+
NC(=O)c1cc(Cc2ccccc2)sc1NC(=O)c1ccco1	9	8.4*	10	-0.72	15080*	1668	+
Cc1oc2ccc(O)cc2c1C(=O)OC(C)C	.	.	.	0.074	.	.	.
c1coc(CNc2ncnc3sc4c(c23)CCCCC4)c1	18*	11*	9	0.75	11680*	1516	+
O=C(NCc1ccco1)c1ccc2c(c1)C(=O)N(C1CCCCC1)C2=O	.	.	.	-0.16	.	.	.
COc1ccc(OC)c(/C=N/c2oc(-c3ccco3)c(-c3ccco3)c2C#N)c1	3	9.5*	-1	-1.8	16404*	1712	i
COC(=O)c1cccc(CSc2nnc(C)s2)c1	-4	-0.46	-3	1	.	.	.
COc1ccc(C(=O)Nc2ccncc2)cc1OC	14	13*	8	0.042	20440*	.	+
COc1cccc(-c2cc(C(=O)NCCCn3ccnc3)no2)c1	.	.	.	-0.078	.	.	.
CC(C)=CC1C=C(C)C(C)C2C(=O)NNC(=O)C12 (stereo not given)	.	.	.	-0.91	.	.	.
Cc1ccc(-n2nc3c(c2NC(=O)c2c(-c4ccccc4Cl)noc2C)CSC3)cc1	2	4.6*	2	3*	4636	1496	i
CCCCn1nnc(NC(=O)COc2cc(C)ccc2C(C)C)n1	8	-0.38	4	0.65	.	.	.
O=C(Nc1ccc(Cl)c(Cl)c1)N1CC=CCC1	4	-0.29	9	0.27	.	.	.
CSc1oc(-c2ccco2)nc1S(=O)(=O)c1ccc(Br)cc1	1	4*	7	-0.45	15096*	1696	i
SMILES	ROCK2 inh	D1 mod	PKA kinase inh	hDAT+cocaine	D1 mod confirm	D1 ag no DA	Isoprot counter
CCCCn1c(=O)[nH]c(=O)c2c1nc(-c1ccc(-c3ccccc3Br)o1)n2CC	.	.	.	1.3	.	.	.
CSc1cccc(NC(=O)CN(c2cc(C)ccc2C)S(C)(=O)=O)c1	7	-0.38	13	1.1	.	.	.
COCc1cc(C)nc2sc(C(=O)Nc3nccs3)c(N)c12	4	0.59	9	0.64	.	.	.
Cn1nnnc1Sc1ncnc2scc(-c3ccccc3)c12	7	5.6*	8	-1.1	22236*	1604	+
COC(=O)[C@@H]1C[C@@]2(Br)c3ccccc3N(S(=O)(=O)c3ccccc3)[C@H]2N1C(=O)OC	.	.	.	1	.	.	.
COCc1cc(C)nc2sc(C(=O)N3CCN(c4ccccc4)CC3)c(N)c12	3	4.6*	5	1.2	8080*	1512	i
COC(=O)c1cc2sc(Cl)cc2n1CC(=O)N1CCCc2ccccc21	5	5.5*	6	-1.1	9576*	1504	i
CCOC(=O)c1c(N)c(C#N)c2n1CCCCC2	3	11*	5	0.035	10284*	1420	+
CCn1c(=O)c2ccccc2n2c(SCC(=O)NCc3cccs3)nnc12	6	4.7*	12	0.3	7672	1452	i
O=C(O)CCNC(=O)c1ccc(N=Nc2ccc(O)c(C(=O)O)c2)cc1	.	.	.	-0.9	.	.	.
O=C(Nc1ccncc1)Nc1ccc(F)cc1F	23*	-1.3	3	-0.4	.	.	.
CCOc1cc(C(=S)N2CCOCC2)ccc1OC	.	.	.	1.1	.	.	.
CCCSc1nc2c(cnn2-c2ccccc2)c(=O)[nH]1	6	11*	4	-0.014	17784*	1636	+
CCn1c2ccccc2c2nnc(SCCCn3c(=O)[nH]c4ccccc43)nc21	9	9.6*	12	0.42	10684*	1736	i
CCN1C(=O)N[C@@H](c2cccs2)C(C(C)=O)=C1C	.	.	.	-0.29	.	.	.
CCOc1ccc(-c2nc(CSc3nncs3)cs2)cc1OC	.	23*	-5	-0.43	21360*	.	+
COc1ccc(-c2cc(-c3ccccc3O)[nH]n2)cc1OC	12	3.4*	11	-0.12	8764*	1644	+
CCc1cccc2c(C#N)cn(CC(=O)NCCOC)c12	1	3*	-3	-0.59	4856	1524	i
CCN(c1cccc(C)c1)S(=O)(=O)c1cnc[nH]1	.	.	.	1.1	.	.	.
c1ccc(COc2ccc(Oc3nc(N4CCCCC4)nc(N4CCOCC4)n3)nn2)cc1	-4	9.2*	3	0.93	15844*	1888	+
O=C(NCCCNC(=O)C(F)(F)C(F)F)C(F)(F)C(F)F	2	-0.49	-9	-0.18	.	.	.
O=c1oc(-c2cccs2)nc2ccc(Br)cc12	.	.	.	-0.26	.	.	.
CCCCNC(=O)Nc1ccc(Br)cn1	.	7.2*	3	0.26	12048*	1684	i
